Assay results reported in PubChem BioAssay (NCATS).
Inconclusive results are not listed. Active and inactive are the calls of the source. Calls follow the shape of the dose curve; as a rule, active = well fitted cell-killing curve with a large enough effect; inconclusive = small, poorly fitted or top-dose-only effect, or effect the other way; inactive = no such curve, though single readings can be large or run the other way. Starred links: 1 amine or outer side, 2 acyl side, 3 side chain; linkers in the order of their positions; H or OH if unused. Positions of bridges follow the written chain, without caps; N, C: chain ends. Non-standard residues stand in square brackets, D forms with d. Residues, ends and D or L forms follow the SMILES beside them. Chains are numbered I, II in the order given. Actinocin(9to1) = Cc1c2oc3c(C)ccc(C(=O)[*:1])c3nc-2c(C(=O)[*:2])c(N)c1=O; NMeV = CN[CH](C(=O)O)C(C)C; Sar = CNCC(=O)O

Test: Quantitative High-Throughput drug screen in 47 multiple myeloma cell lines against the NCATS MIPE library collection: XG6_PLB cell viability assay (AID 1919865); also: nearly all actives have a fitted effect of over 40% in size;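 as to viability (% of control): 100% = DMSO-only wells and 0% = media-only wells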
Settings: XG6 myeloma viability, CellTiter-Glo ATP luminescence, 48 h; series mostly up to 45.8 µM; viability (% of control): at the top concentration
In short: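 Cells were exposed to library compounds for 48 hours, after which ATP was measured by CellTiter-Glo. Signal was taken as median relative luminescence units.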
Potency is read from the fitted curve at half-maximal effect.

SMILES | Potency | viability (% of control)
CCc1ccc(C(=O)Nc2cc(CN3CCN(C)CC3)cc(C(F)(F)F)c2)cc1C#Cc1cnc2ccnn2c1 | 4.18 µM (active) | 
C=CC[C@@H]1C=C(C)C[C@H](C)C[C@H](OC)[C@H]2O[C@@](O)(C(=O)C(=O)N3CCCC[C@H]3C(=O)O[C@H](C(C)=C[C@@H]3CC[C@H](O)[C@H](OC)C3)[C@@H](C)[C@@H](O)CC1=O)[C@@H](C)C[C@@H]2OC | 1.48 µM (active) | 
CO[C@@H]1[C@@H](O)[C@H](O)[C@@H](n2c3c(Cl)cccc3c3c4c(c5c6cccc(Cl)c6[nH]c5c32)C(=O)NC4=O)O[C@@H]1CO | 0.0743 µM (active) | 
Cc1cc(O)c2c(c1)C(=O)c1cccc(O)c1C2=O |  | 109% (inactive)
C[C@H](NC(=O)C(C#N)=Cc1cccc(Br)n1)c1ccccc1 | 2.35 µM (active) | 
Cn1cnc(=N)c2[nH]cnc21 | 0.132 µM (active) | 
CC(C)N1[N]C(=C2C=c3cc(O)ccc3=N2)c2c(N)ncnc21 | 0.296 µM (active) | 
COc1cccc2c1C(=O)c1c(O)c3c(c(O)c1C2=O)C[C@@](O)(C(=O)CO)C[C@@H]3O[C@H]1C[C@H](N)[C@@H](O)[C@H](C)O1 | 0.148 µM (active) | 
COc1cc(C=CC(=O)CC(=O)C=Cc2ccc(O)c(OC)c2)ccc1O | 10.8 µM (active) | 
CCC[C@H]1C[C@H](C(=O)N[C@@H]([C@@H]2O[C@@H](SC)[C@@H](O)[C@@H](O)[C@@H]2O)[C@H](C)Cl)N(C)C1 |  | 83.9% (inactive)
C=CC(=O)Nc1ccc2ncnc(Nc3ccc(OCc4cccc(F)c4)c(Cl)c3)c2c1 | 0.0148 µM (active) | 
Cn1cc(C2=C(c3c4n(c5ccccc35)CCC(CN)C4)C(=O)NC2=O)c2ccccc21 (stereo not drawn) | 7.43 µM (active) | 
O=C(Nc1cccc(Nc2ncc(Br)c(NCCc3cnc[nH]3)n2)c1)N1CCCC1 | 0.59 µM (active) | 
C=CCNc1c(O)cc2c(O)c1C[C@@H](C)C[C@H](OC)[C@@H](O)[C@@H](C)C=C(C)[C@H](OC(N)=O)[C@@H](OC)C=CC=C(C)C(=O)N2 | 1.05 µM (active) | 
CCS(=O)(=O)Nc1ccc2[nH]c(O)c(C(=Nc3ccc(CN4CCCCC4)cc3)c3ccccc3)c2c1 | 3.32 µM (active) | 
CCN(CC)CCNC(=O)c1c(C)[nH]c(C=C2C(=O)Nc3ccc(F)cc32)c1C | 1.71 µM (active) | 
COC1=C2C[C@@H](C)C[C@H](OC)[C@@H](O)[C@@H](C)C=C(C)[C@H](OC(N)=O)[C@@H](OC)C=CC=C(C)C(=O)NC(=CC1=O)C2=O | 0.332 µM (active) | 
NC(=NCCCCCCN=C(N)N=C(N)Nc1ccc(Cl)cc1)N=C(N)Nc1ccc(Cl)cc1 | 2.35 µM (active) | 
Nc1nc(N)c2nc(-c3cccc(O)c3)c(-c3cccc(O)c3)nc2n1 | 3.32 µM (active) | 
CC(C)C[C@H](NC(=O)[C@@H](NC(=O)c1cccc(-c2ccccc2)n1)[C@@H](C)O)B(O)O | 0.0132 µM (active) | 
O=C1CSC(=O)N1C(CCc1ccncc1)COc1ccc(-c2cccc([N+](=O)[O-])c2)cc1 (stereo not drawn) | 13.2 µM (active) | 
C#C[C@]1(O)CC[C@@H]2[C@@H]3CCC4=CC(=O)CC[C@@H]4[C@H]3CC[C@@]21CC |  | 89.5% (inactive)
CC(=O)O[C@@]12CO[C@H]1C[C@H](O)[C@@]1(C)C(=O)[C@H](O)C3=C(C)[C@@H](OC(=O)C(O)[C@@H](NC(=O)OC(C)(C)C)c4ccccc4)C[C@@](O)([C@@H](OC(=O)c4ccccc4)[C@@H]21)C3(C)C (stereo partly drawn) |  | 42.4% (inactive)
C[C@H](NCc1ccc(OCc2cccc(F)c2)cc1)C(N)=O | 1.66 µM (active) | 
C[C@@]12C(=O)OC(=O)[C@@]1(C)C1CCC2O1 | 4.18 µM (active) | 
Cc1c2oc3c(C)ccc(C(=O)NC4C(=O)NC(C(C)C)C(=O)N5CCCC5C(=O)N(C)CC(=O)N(C)C(C(C)C)C(=O)OC4C)c3nc-2c(C(=O)NC2C(=O)NC(C(C)C)C(=O)N3CCCC3C(=O)N(C)CC(=O)N(C)C(C(C)C)C(=O)OC2C)c(N)c1=O (stereo not drawn) (I: TVP[Sar][NMeV] / II: TVP[Sar][NMeV]; ester I:1-I:C, II:1-II:C; linker I:N-II:N via Actinocin(9to1); configuration not given here) |  | 1.66% (inactive)
CC(C)c1cnn2c(NCc3ccccc3)cc(NCCCCCCN)nc12 | 0.332 µM (active) | 
CC(C=CC(=O)NO)=C[C@@H](C)C(=O)c1ccc(N(C)C)cc1 | 0.469 µM (active) | 
